The list is not random: actives were taken first. Their share in the collection is about 1.1%.
OPRM1-OPRD1 inv: inverse agonists of MOR-DOR heterodimerization, primary screen, cell-based, luminescence; cell-based MOR-DOR heterodimer luminescence, inverse agonism; Mu-type opioid receptor (Homo sapiens) + Delta-type opioid receptor (Homo sapiens), …; AID 504357, 2011; inhibition, % at 9.3 µM; 340,000 tested, 0.21% active; in the data active means inhibition above about 22%, passing the limit was not always enough
OPRM1-OPRD1 ag: agonists of OPRM1-OPRD1 heterodimerization, primary screen, cell-based, luminescence; Mu-type opioid receptor (Homo sapiens) + Delta-type opioid receptor (Homo sapiens), …; cells; 340,000 tested, 0.3% active; AID 504326, 2011; activation, % at 9.3 µM; in the data active means activation above about 18%
HTR5A inv ag: HTR5A inverse agonists in luminescence cell assay, primary screen, counter-screen for OPRM1-OPRD1 heterodimer inverse agonist project, full-deck HTS | 5-hydroxytryptamine receptor 5A (Homo sapiens), P47898 | HTR5A cell line, inverse agonism | inhibition, % at 9.3 µM | 340,000 tested, 0.083% active; in the data active means inhibition mostly above about 23%, no sharp cut-off; inactive means mostly below about 18%
Target sequence (P47898 whole entry, looked up): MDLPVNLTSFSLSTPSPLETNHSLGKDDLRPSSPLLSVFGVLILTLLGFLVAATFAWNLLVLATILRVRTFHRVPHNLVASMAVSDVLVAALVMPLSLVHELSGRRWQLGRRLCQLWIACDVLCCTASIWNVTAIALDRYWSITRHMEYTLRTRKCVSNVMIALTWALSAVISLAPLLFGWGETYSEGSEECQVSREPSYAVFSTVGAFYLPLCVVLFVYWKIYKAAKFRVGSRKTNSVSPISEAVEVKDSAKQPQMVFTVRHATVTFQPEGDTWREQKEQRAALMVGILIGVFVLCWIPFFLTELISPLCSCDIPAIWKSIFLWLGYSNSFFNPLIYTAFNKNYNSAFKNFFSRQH
HTR5A ag ctr: HTR5A agonists in luminescence cell assay, primary screen, counter-screen for OPRM1-OPRD1 heterodimer agonist project, full-deck HTS. 5-hydroxytryptamine receptor 5A (Homo sapiens), P47898. cell-based. activation, % at 9.3 µM. 340,000 tested, 0.61% active; in the data active means activation mostly above about 9.5%, no sharp cut-off; inactive means mostly below about 7.6%
Numbers stand for hits; n = inactive.

SMILES	OPRM1-OPRD1 inv	OPRM1-OPRD1 ag	HTR5A inv ag	HTR5A ag ctr
COc1ccc(OC)c(-c2cc(C3CCN(c4cc(Cl)nc(N)n4)CC3)[nH]n2)c1	n	n	n	10
O=C(C[C@@H]1C/C=C\C[C@H](NC(=O)OCC2c3ccccc3-c3ccccc32)C(=O)OC[C@H]2CCCN2C1=O)NCCO	n	n	n	n
Cc1ccc(NC(=O)COC(=O)C2CC2(Cl)Cl)cc1C (stereo not given)	n	n	n	9.0
O=C(CSc1nc(C(F)(F)F)cc(=O)[nH]1)N1CCCC1	n	n	n	n
Cc1nnc(N2C(=O)C(=O)/C(=C(/O)c3ccc4c(c3)OCCO4)C2c2ccc([N+](=O)[O-])cc2)s1 (stereo not given)	n	n	n	n
COc1ccccc1CC(=O)N1CCN(S(=O)(=O)c2ccccc2)CC1	n	n	n	12.6
CCC[C@@H]1CCCO[C@@](C(=O)NCc2cc(C)n(C)n2)(C(F)(F)F)C1	n	n	n	n
CCCc1c(C(=O)N/N=C/c2ccncc2)nnn1-c1nonc1N	n	n	n	n
O=C(COC(=O)c1cccnc1Cl)Nc1cccc(S(=O)(=O)N2CCOCC2)c1	n	n	n	12
O=C(COc1coc(CN2CCc3ccccc3C2)cc1=O)Nc1cccc(Cl)c1	n	n	n	n
CCOC(=O)C(C)CC(C)C(=O)N1CCOCCN(C(=O)C(C)CC(C)C(=O)OCC)CCOCC1 (stereo not given)	n	n	n	9.2
CNC(=S)NNc1nncc2ccccc12	n	n	n	12
CCOCCc1nnc(NC(=O)c2cc(OC)c(OC)cc2[N+](=O)[O-])s1	n	n	n	n
CCOC(=O)CSc1nnc(Cn2c(=O)sc3ccccc32)n1C	n	n	n	11
Cc1cc(C)cc(OCC(=O)OC/C(O)=C(\C#N)c2nc3ccccc3[nH]2)c1	n	40	n	23
CC(C)CC(=O)Nc1cc2nn(-c3ccccc3)nc2cc1Cl	n	n	n	9.1
CC(C)(C)CC(=O)Nc1cc2c3c(c1)CCC(=O)N3CCC2	n	n	n	n
O=C(NCc1ccc(F)cc1)C(c1ccc(Cl)cc1)N(C(=O)c1csnn1)C1CC1 (stereo not given)	n	n	n	n
O=C(NCc1nnc(SCC(=O)N2CCCCCC2)o1)c1ccco1	n	n	n	11
O=C(Nc1ccc(Cl)cc1)/C(=C/c1cccc(O)c1)c1nc2ccccc2s1	n	n	n	11
FC(F)(F)c1cnc(NNC(=S)Nc2ccc(Cl)cc2)c(Cl)c1	49	n	49	n
CCN1CCN(c2ccc(NC(=O)c3ccc(Br)o3)cc2)CC1	n	n	n	n
CS(=O)(=O)c1sc(C#N)c2c1C(=O)CC(c1ccccc1)C2 (stereo not given)	35.5	n	n	n
CSc1cccc(N=C2C(=O)Nc3ccccc32)c1	51.9	n	n	n
Cc1oc2c(CN3CCCC(C)C3)c(O)ccc2c(=O)c1-c1ccccc1 (stereo not given)	n	n	n	n
SMILES	OPRM1-OPRD1 inv	OPRM1-OPRD1 ag	HTR5A inv ag	HTR5A ag ctr
Cc1onc(-c2ccccc2)c1C(=O)NNC(=S)NC(=O)/C=C/c1ccccc1	n	n	n	n
O=S(=O)(NNc1ncc(C(F)(F)F)cc1Cl)c1ccc(F)cc1F	n	n	n	n
COc1ccc(C2=CN3CCCCC3CC2=O)cc1OC (stereo not given)	n	n	n	n
O=C(NCc1ccc(Cl)cc1)C1CCCN(c2ncnc3c2nc2n3CCCCC2)C1 (stereo not given)	n	n	n	12.9
O=C1Nc2ccccc2C1=Nc1cccc(Cl)c1	52.8	n	n	n
C(=C1c2ccccc2-c2ccccc21)c1ccncc1	n	n	n	8.9
COC(=O)CN1C(=O)COc2ccc(S(=O)(=O)N3CCCCCC3)cc21	n	n	n	n
O=C(CSc1ccc2c(c1)OCCO2)Nc1ccc(Cl)cn1	n	n	n	n
O=C(CCC(=O)N(c1ccccc1)C(C(=O)NC1CCCC1)c1ccncc1)Nc1cccnc1 (stereo not given)	n	n	n	n
O=C(COc1ccc(Cl)cc1Br)Nc1cccc(S(=O)(=O)N2CCCC2)c1	n	n	n	14
COc1ccc(NC(=O)Nc2cccc3c2O[C@H](CN(C)S(=O)(=O)c2c(C)noc2C)[C@@H](C)CN([C@H](C)CO)C3=O)cc1	n	n	n	10.4
S=C(Nc1ccc(Cl)cc1)c1nc2ccccc2s1	n	n	n	n
CCCCn1c(N)c(N(CC(C)C)C(=O)c2ccc(F)c(S(=O)(=O)N3CCOCC3)c2)c(=O)[nH]c1=O	n	n	n	n
CC1CC(C)CN(CCCNC(=O)CN2C(=O)CSc3ccc(S(=O)(=O)N4CCOCC4)cc32)C1 (stereo not given)	n	n	n	12.3
Cc1nn(-c2ccccc2)c(Cl)c1CN(C(=O)CCl)c1cccc2ccccc12	n	52.4	n	39.8

Bioassay records as filed in PubChem.
